From PubChem BioAssay (NCI)
About 79,000 compounds went through this panel and 15% of them were active in at least one assay; those are over-represented in the sample as a whole. Active and inactive are the calls of the source. Cut-off read from the data, not from the text of the source: active = growth inhibition above about 70%; inactive = the rest.

How the values were obtained:
[1] = NCI Yeast Anticancer Drug Screen. Data for the rad52 strain (AID 147);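 note: 0% = growth of vehicle-treated control cultures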; details: S. cerevisiae rad52 mutant growth inhibition, active compounds read high
How it was run: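 Growth of repair-deficient yeast cells was compared between compound-treated and vehicle-treated cultures to give percent inhibition.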

[2] = NCI Yeast Anticancer Drug Screen. Data for the wt1 strain (AID 149);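 note: 0% = growth of vehicle-treated wt1 cultures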; details: S. cerevisiae wt1 strain (SPY 50644) growth inhibition, active compounds read high
How it was run: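 Measured: growth of wt1 yeast under compound versus vehicle treatment, reported as inhibition.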

[3] = NCI Yeast Anticancer Drug Screen. Data for the rad50EPP+ strain (AID 151);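 note: 0% = growth of vehicle-treated control cultures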; details: S. cerevisiae rad50 mutant strain, active compounds read high
How it was run: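 Measured: growth inhibition of rad50EPP+ yeast. Reference: vehicle-treated controls. Screen uses strains with defined genetic alterations in DNA damage repair or cell cycle control.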

[4] = NCI Yeast Anticancer Drug Screen. Data for the mgt1 strain (AID 153); details: S. cerevisiae mgt1 mutant growth inhibition, active compounds read high
How it was run: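 Compounds were applied to mgt1 mutant yeast, and growth was then compared against vehicle-treated control cultures to give percent inhibition.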

[5] = NCI Yeast Anticancer Drug Screen. Data for the rad50 strain (AID 155);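 note: 0% = growth of vehicle-only cultures of the same strain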; details: S. cerevisiae rad50 strain growth inhibition, active compounds read high
How it was run: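 Growth of the mutant yeast was measured after compound exposure and referenced to vehicle-treated cultures.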

[6] = NCI Yeast Anticancer Drug Screen. Data for the mec2-1 strain (AID 157); details: S. cerevisiae mec2-1 strain, active compounds read high
How it was run: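 Compounds were applied to mec2-1 yeast cells. Their growth was then compared with that of vehicle-treated cultures to give growth inhibition.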

[7] = NCI Yeast Anticancer Drug Screen. Data for the rad14 strain (AID 159);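 note: 0% = growth of vehicle-treated control cultures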; details: S. cerevisiae rad14 strain growth inhibition, active compounds read high
How it was run: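 Here, inhibition of yeast growth was measured after compound exposure, using a strain with a genetic defect in DNA damage repair and vehicle-treated cultures as the reference.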

[8] = NCI Yeast Anticancer Drug Screen. Data for the sgs1 mgt1 strain (AID 161);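 note: 0% = growth of cultures given vehicle only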; details: S. cerevisiae sgs1 mgt1 strain, active compounds read high
How it was run: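 Yeast cells carrying a defined DNA-repair defect were exposed to test compounds. Growth inhibition was measured relative to vehicle-treated controls.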

[9] = NCI Yeast Anticancer Drug Screen. Data for the CLN2oe strain (AID 163);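 note: 0% = growth of vehicle-only control cultures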; details: S. cerevisiae CLN2oe strain, active compounds read high
How it was run: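 Cells of an engineered yeast line with disturbed cell-cycle regulation are treated with compound. Inhibition of growth is then calculated relative to the vehicle-treated reference.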

[10] = NCI Yeast Anticancer Drug Screen. Data for the cln2 rad14 strain (AID 165);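 note: 0% = growth equal to vehicle treated cultures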; details: S. cerevisiae cln2 rad14 strain, active compounds read high
How it was run: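 Strain: cln2 rad14 yeast, altered in cell cycle control and DNA damage repair. Read-out: growth inhibition vs vehicle.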

[11] = NCI Yeast Anticancer Drug Screen. Data for the bub3 strain (AID 167); details: S. cerevisiae bub3 mutant strain, active compounds read high
How it was run: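 Whole-cell yeast assay. The mutant strain was incubated with compounds, and growth inhibition was determined by comparison with vehicle-treated cells.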

[12] = NCI Yeast Anticancer Drug Screen. Data for the wt2 strain (AID 169);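 note: 0% = growth of vehicle-treated yeast cultures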; details: S. cerevisiae wt2 strain growth inhibition, active compounds read high
How it was run: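 Growth of compound-treated yeast is measured and expressed as inhibition relative to vehicle-only controls.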

[13] = NCI Yeast Anticancer Drug Screen. Data for the mlh1 strain (AID 171);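 note: 0% = growth of vehicle-treated control cultures of the same strain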; details: S. cerevisiae mlh1 strain growth inhibition, active compounds read high
How it was run: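 Test agents were incubated with yeast bearing a defined DNA damage repair or cell cycle control alteration; values are growth inhibition normalised to vehicle-treated cultures.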

[14] = NCI Yeast Anticancer Drug Screen. Data for the mlh1 rad18 strain (AID 175); details: S. cerevisiae mlh1 rad18 strain growth inhibition, active compounds read high
How it was run: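 A repair-deficient yeast strain is exposed to test compound, and growth is scored relative to vehicle-treated controls.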

[15] = NCI Yeast Anticancer Drug Screen. Data for the rad18 strain (AID 177); details: S. cerevisiae rad18 mutant growth inhibition, active compounds read high
How it was run: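 DNA-repair-defective yeast; compound treatment; growth inhibition scored against vehicle.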

[16] = at 5.0 µM (retest, dose inferred, filed as 0.5)
[17] = at 50.0 µM (retest, dose inferred, filed as 5.0)

Measured: growth inhibition

c1ccc2c(c1)ccn2CCc1c[nH]c2ccccc12
active: [1]; at 100.0 µM 97% | [2]; at 100.0 µM 95% | [4]; at 100.0 µM 96% | [5]; at 50.0 µM 91% | [5]; at 100.0 µM 98% | [6]; at 50.0 µM 93.4% | [6]; at 100.0 µM 96% | [7]; at 100.0 µM 97% | [9]; at 100.0 µM 95% | [10]; at 50.0 µM 91.7% | [11]; at 33.0 µM 79% | [11]; [17] 70% | [11]; at 50.0 µM 89.7% | [11]; at 100.0 µM 95% | [12]; at 100.0 µM 97% | [13]; at 100.0 µM 97% | [14]; at 50.0 µM 91.4% | [15]; at 100.0 µM 98%
inactive: [1]; at 1.2 µM -35% | [1]; at 3.7 µM -37% | [1]; at 11.0 µM -20% | [1]; at 33.0 µM 31% | [2]; at 1.2 µM -16% | [2]; at 3.7 µM -31% | [2]; at 11.0 µM -19% | [2]; at 33.0 µM 21% | [3]; at 1.2 µM -33% | [3]; at 3.7 µM -5% | [3]; at 11.0 µM 23% | [3]; at 33.0 µM 41% | [3]; at 100.0 µM 55% | [4]; at 1.2 µM -26% | [4]; at 3.7 µM -26% | [4]; at 11.0 µM -4% | [4]; at 33.0 µM 33% | [5]; at 1.2 µM -20% | [5]; at 3.7 µM -20% | [5]; [16] -13% | [5]; at 11.0 µM -5% | [5]; at 33.0 µM 34% | [5]; [17] 48% | [6]; at 1.2 µM -24% | [6]; at 3.7 µM -23% | [6]; [16] -5% | [6]; at 11.0 µM -27% | [6]; at 33.0 µM 0% | [6]; [17] 1% | [7]; at 1.2 µM -16% | [7]; at 3.7 µM -29% | [7]; at 11.0 µM -28% | [7]; at 33.0 µM 6% | [8]; [16] -10% | [8]; [17] 25% | [8]; at 50.0 µM 57.9% | [9]; at 1.2 µM 7% | [9]; at 3.7 µM 21% | [9]; at 11.0 µM 12% | [9]; at 33.0 µM 48% | [10]; [16] -1% | [10]; [17] 52% | [11]; at 1.2 µM 15% | [11]; at 3.7 µM 18% | [11]; [16] -19% | [11]; at 11.0 µM 39% | [12]; at 1.2 µM -29% | [12]; at 3.7 µM -28% | [12]; at 11.0 µM -20% | [12]; at 33.0 µM 20% | [13]; at 1.2 µM -18% | [13]; at 3.7 µM -14% | [13]; at 11.0 µM -6% | [13]; at 33.0 µM 15% | [14]; [16] 3% | [14]; [17] 51% | [15]; at 1.2 µM -42% | [15]; at 3.7 µM -46% | [15]; at 11.0 µM -23% | [15]; at 33.0 µM 9%

O=C1C2=C(c3ccccc31)C(c1ccccc1)N1C(=O)CSC1=N2 (stereo unspecified)
active: [1]; at 100.0 µM 73% | [4]; at 100.0 µM 81% | [5]; at 100.0 µM 74% | [6]; at 100.0 µM 73% | [7]; at 100.0 µM 74% | [11]; at 33.0 µM 79% | [11]; [17] 92% | [11]; at 50.0 µM 87.2% | [11]; at 100.0 µM 92% | [12]; at 100.0 µM 82% | [13]; at 100.0 µM 84% | [15]; at 100.0 µM 72%
inactive: [1]; at 1.2 µM 12% | [1]; at 3.7 µM 15% | [1]; at 11.0 µM 25% | [1]; at 33.0 µM 31% | [2]; at 1.2 µM 10% | [2]; at 3.7 µM 3% | [2]; at 11.0 µM 15% | [2]; at 33.0 µM 22% | [2]; at 100.0 µM 54% | [3]; at 1.2 µM 9% | [3]; at 3.7 µM 2% | [3]; at 11.0 µM 5% | [3]; at 33.0 µM 33% | [3]; at 100.0 µM 23% | [4]; at 1.2 µM -2% | [4]; at 3.7 µM 1% | [4]; at 11.0 µM -7% | [4]; at 33.0 µM 38% | [5]; at 1.2 µM -1% | [5]; at 3.7 µM 2% | [5]; [16] 14% | [5]; at 11.0 µM 12% | [5]; at 33.0 µM 30% | [5]; [17] 44% | [5]; at 50.0 µM 58.2% | [6]; at 1.2 µM 5% | [6]; at 3.7 µM 10% | [6]; [16] -9% | [6]; at 11.0 µM 10% | [6]; at 33.0 µM 8% | [6]; [17] 16% | [6]; at 50.0 µM 45% | [7]; at 1.2 µM -21% | [7]; at 3.7 µM -17% | [7]; at 11.0 µM -20% | [7]; at 33.0 µM 6% | [8]; [16] 11% | [8]; [17] 44% | [8]; at 50.0 µM 59.6% | [9]; at 1.2 µM 14% | [9]; at 3.7 µM 4% | [9]; at 11.0 µM 9% | [9]; at 33.0 µM -3% | [9]; at 100.0 µM 54% | [10]; [16] -11% | [10]; [17] 26% | [10]; at 50.0 µM 38.7% | [11]; at 1.2 µM -2% | [11]; at 3.7 µM 17% | [11]; [16] -31% | [11]; at 11.0 µM 15% | [12]; at 1.2 µM 2% | [12]; at 3.7 µM 7% | [12]; at 11.0 µM 28% | [12]; at 33.0 µM 44% | [13]; at 1.2 µM 3% | [13]; at 3.7 µM -8% | [13]; at 11.0 µM 1% | [13]; at 33.0 µM 32% | [14]; [16] -27% | [14]; [17] 42% | [14]; at 50.0 µM 51% | [15]; at 1.2 µM -1% | [15]; at 3.7 µM 10% | [15]; at 11.0 µM 14% | [15]; at 33.0 µM 31%
